# An excerpt weighted towards active compounds, which were near 1.3% of everything screened.
# B2AR ag – activates human beta-2 adrenergic receptor causing internalization | P07550 | Am2.2-beta2AR cells, FAP receptor internalization, flow cytometry | response, % (test concentration not listed) | 340,000 tested, 0.43% active | AID 504454;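 active means response above a set limit, near 3 SD of response in nonfluorescent compounds, cut at about 42% in these data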
# GRK2 aptamer HTS – inhibitors of human GRK2 displacing RNA aptamer; P25098; bead flow cytometry, FAM-aptamer displacement from GRK2; inhibition of aptamer binding, % at 10 µM; 330,000 tested, 0.59% active; AID 488847;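 active means inhibition of aptamer binding above 40%, roughly 3 SD of noise, on plates passing a quality check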;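 further: median bead fluorescence of bound FAM aptamer so fluorescent compounds give negative values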
# A1 inh – inhibitors of the anti-apoptotic protein A1, read as caspase activation; MEF A1-2A-BIM cells, Caspase-Glo 3/7 luminescence, 3 h; percent of clofoctol response, vehicle zero; 330,000 tested, 0.066% active; caspase activation, % (no concentration beside the values); AID 2462;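 active means over half of replicate activation scores above 10%, or exactly half above 10 with the replicate mean above 10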
# VLA-4 inh – inhibition in a human VLA-4 binding assay; VLA-4 expressing cells, ligand binding flow cytometry; 330,000 tested, 0.2% active; P13612; inhibition, % (about 7 µM as worked out from the volumes in the protocol); in the data active means inhibition above about 50%
# NTR1 ag – agonists of human neurotensin receptor NTR1; P30989; NTR1-U2OS beta-arrestin-GFP spot imaging, agonist mode; activation, % at 20 µM; 330,000 tested, 0.17% active; AID 493036;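 active means activation at or above 40% of the spot to cytoplasm intensity ratio, with at least 20 cells analyzed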;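 further: 0% = DMSO without peptide and 100% = 100 nM NTR1 peptide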
# Target sequence (P30989 whole entry, looked up): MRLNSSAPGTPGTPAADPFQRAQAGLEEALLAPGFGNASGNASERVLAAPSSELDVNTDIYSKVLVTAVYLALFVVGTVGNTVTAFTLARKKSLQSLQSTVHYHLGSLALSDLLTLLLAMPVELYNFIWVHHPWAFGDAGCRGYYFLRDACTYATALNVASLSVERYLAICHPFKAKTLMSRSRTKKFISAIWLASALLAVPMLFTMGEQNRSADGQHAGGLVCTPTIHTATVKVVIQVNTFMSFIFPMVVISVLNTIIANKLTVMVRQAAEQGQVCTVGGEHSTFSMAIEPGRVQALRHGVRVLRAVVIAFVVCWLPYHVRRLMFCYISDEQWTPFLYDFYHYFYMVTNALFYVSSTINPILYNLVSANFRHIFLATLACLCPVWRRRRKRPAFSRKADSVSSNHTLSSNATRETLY
# GRK2 CP1 – confirmation of human GRK2 inhibitors displacing RNA aptamer | shares compounds with GRK2 aptamer HTS | bead-bound GRK2, FAM-aptamer displacement, flow cytometry | 2,000 tested, 4% active | AID 504451 | aptamer displacement, % at 10 µM;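 active means aptamer displacement above 40%, near three times the noise of non-fluorescent compounds, on plates passing quality checks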;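 further: negative values mostly reflect intrinsic compound fluorescence rather than true enhancement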
# FAM quench CP1 – quenches fluorescent RNA aptamer, GRK2 hit artifact; fluorescence response (% of DMSO), % at 10 µM; 2,000 tested, under 10 active; shares compounds with GRK2 aptamer HTS; Carboxyfluorescein RNA aptamer on beads, flow cytometry quenching; stronger effect = lower value;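 active means compounds that quench the bead-bound fluorescent RNA probe, cutting fluorescence to under half of the solvent control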;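 further: counterscreen run without GRK2 so only probe quenching by compound is measured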
# GRK2 CP2 – confirmation of human GRK2 inhibitors binding RNA aptamer site; shares compounds with GRK2 aptamer HTS; bead-bound GRK2, FAM-aptamer displacement, flow cytometry; inhibition of aptamer binding, % at 10 µM; 360 tested, under 10 active;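 active means inhibition of aptamer binding above 40%, about triple the noise seen with nonglowing compounds, on plates passing quality control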;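 further: negative values mostly come from compounds that fluoresce themselves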
# FAM quench CP2 – aptamer fluorescence quenching in GRK2 counter-screen. shares compounds with GRK2 aptamer HTS. carboxyfluorescein RNA aptamer beads, flow cytometry quenching; stronger effect = lower value. fluorescence response vs DMSO, % at 10 µM. 360 tested, under 10 active;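 active means response vs DMSO under 50%, meaning signal dropped by over half, treated as fluorescence quencher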;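 further: labelled aptamer on streptavidin beads without GRK2 as a quench counter-screen; 100% = bead fluorescence of DMSO wells and lower means quenching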
# Active calls of the source: *; i = inactive; · = no result given.
SMILES,B2AR ag,GRK2 aptamer HTS,A1 inh,VLA-4 inh,NTR1 ag,GRK2 CP1,FAM quench CP1,others
COc1cc(/C=C2\C(=N)N3N=C(S(C)(=O)=O)SC3=NC2=O)ccc1OS(=O)(=O)c1ccccc1,·,0.0,0.7,1.4,1.5,·,·,
CCOC(=O)Nc1ccc2c(c1)nc(CN1CCCCC1)n2C,-10.2,3.0,0.1,0.3,0.1,·,·,
COc1cccc(NC(=O)C(OC(=O)c2ccccc2NS(=O)(=O)c2cccs2)c2ccccc2)c1 (stereo unspecified),16.8,100.0*,0.3,8.9,0.8,-0.6,100.0,
Cc1ccc(-n2ncc3c(SCC(=O)NNC(=O)C(C)C)ncnc32)cc1,-1.0,97.0*,-6.2,5.0,-0.7,-0.6,99.9,
Cc1ccc2oc(=O)c3cnn(CC(=O)NCCN(C)C)c3c2c1,4.8,1.0,0.2,14.8,1.3,·,·,
Cc1ccc(NC(=S)N2CCC(c3nc4ccccc4s3)CC2)cc1,3.4,64.0*,0.4,2.1,2.6,-5.7,105.0,
CNC(=O)c1c[nH]c2ccc(S(=O)(=O)Nc3ccccc3F)cc2c1=O,5.8,93.0*,-0.6,0.2,-0.1,8.4,102.6,
C=CCNC(=O)/C(C#N)=C/c1c(N2CCN(c3ccc(OC)cc3)CC2)nc2c(C)cccn2c1=O,-7.0,0.0,-0.1,-5.2,6.0,·,·,
Cc1cccc2cc(C#N)c(SCC(=O)N3CC(=O)Nc4ccccc43)nc12,-16.2,57.0*,-0.2,-10.3,3.7,1.3,100.1,
CCNc1nc(NCC)n2c(SCC(=O)Nc3ccccc3OC(F)F)nnc2n1,-2.6,22.0,0.2,4.2,1.0,·,·,GRK2 CP2=-1.8;FAM quench CP2=101.0
CCn1c2ccccc2c2cc(NC(=O)COC(=O)c3ccc(NC(=O)CC#N)cc3)ccc21,-5.9,0.0,-0.5,-31.5,0.4,·,·,
CCOc1ccc(NC(=O)c2c3c(nc4ccccc24)CCC3)cc1,-13.3,0.0,-0.2,30.0,1.8,·,·,
COc1cc(/C=C(/NC(C)=O)C(=O)O)cc(Cl)c1OCc1ccc(Br)cc1,-3.6,80.0*,1.8,1.6,1.2,4.3,94.1,
CC(C)(C)c1ccc(C(=O)NN2C(=O)CSC2=S)cc1,11.2,55.0*,-0.2,1.8,0.8,-4.5,98.4,
O=C(COC(=O)Cc1n[nH]c(=O)c2ccccc12)NNC(=O)c1ccc(Cl)cc1,0.9,3.0,-1.2,-6.8,-1.1,·,·,
O=C(CNC(=O)c1ccccc1)N=Nc1c(O)[nH]c2ccc(Br)cc12,-6.8,0.0,-0.8,-4.3,3.3,·,·,
COc1cc(OC)cc(C(=O)NC(=S)NCc2ccco2)c1,-0.6,2.0,0.6,-25.3,7.7,·,·,
COc1ccc(NC(=O)CCOc2ccc(C)cc2)c(OC)c1,1.4,2.0,0.3,2.6,0.8,·,·,
O=C(NC1CCN(Cc2ccccc2)CC1)c1cccc(S(=O)(=O)Nc2ccc(F)cc2)c1,6.4,0.0,1.5,9.3,-0.5,·,·,
C(=Cc1cccnc1)c1ccncc1,3.2,·,·,·,·,·,·,
CCC(=O)N1CCN(c2nc(CC)nc3sc4c(c23)CCCC4)CC1,-4.9,2.0,0.5,7.6,2.7,·,·,
Cc1ccc(N(Cc2ccccc2)C(=O)c2cc(S(=O)(=O)N3CCOCC3)ccc2C)cc1,4.9,2.0,-0.8,-1.7,2.4,·,·,
Cc1ccc2nc(/C(C#N)=C\c3ccc([N+](=O)[O-])o3)[nH]c2c1,-363.8,26.0,0.3,i,-3.2,0.1,109.2,
Cc1csc(CNc2ncnc3ccc(-c4ccoc4)cc23)c1,-6.3,49.0*,-1.0,26.2,1.0,-2.1,100.2,
COc1cc2c(cc1OC)C(C)N(C(=O)c1cccs1)CC2 (stereo unspecified),-6.5,81.0*,-0.5,5.8,0.6,-4.3,101.8,
SMILES,B2AR ag,GRK2 aptamer HTS,A1 inh,VLA-4 inh,NTR1 ag,GRK2 CP1,FAM quench CP1,others
CCOc1ccccc1N(C(=O)Cn1nnnc1-c1ccc(C)o1)C(CC)C(=O)NC(C)(C)C (stereo unspecified),4.6,97.0*,-0.5,3.6,2.0,-1.4,102.2,
Cc1ccc(O)c(C(=O)c2cnc3c(c2)CN(CCC(C)C)C(=O)N3)c1,1.5,43.0*,0.0,3.2,-0.9,-2.1,97.5,
CN(C(=O)c1cccc(NC(=O)Cc2cccc(NC(=O)C3CCN(C(=O)C4CCCC4)CC3)c2)c1)C1CC1,-2.5,·,·,·,·,·,·,
CNC(=S)N(C)/N=C1/C(=O)N(Cc2c(Cl)cccc2Cl)c2ccccc21,28.7,1.0,0.5,19.8,16.1,·,·,
O=C(NC1CC1)c1cccc(NC(=O)c2cnn(-c3ccccc3)n2)c1,14.6,4.0,-1.4,3.0,5.3,-0.7,94.2,
Cc1cc(NC(=O)Nc2cccc(C(F)(F)F)c2)n(C)n1,0.7,74.0*,0.0,11.9,-1.5,-1.7,99.1,
Cc1ccc(C(=O)O)cc1N1CCCC1=O,1.3,61.0*,0.5,-8.0,1.7,0.3,96.4,
CN(C)S(=O)(=O)c1ccc(N2CCCC2)c(C(=O)Nc2nc3c(ccc4ccccc43)s2)c1,-1.1,0.0,1.6,-7.5,2.1,·,·,GRK2 CP2=4.1;FAM quench CP2=106.0
CCCc1nc2ccccc2c(C(=O)N(CC)CC(=O)NCc2cccs2)c1CC,-3.4,·,·,·,0.3,·,·,
O=C1c2cccc3cccc(c23)C(=O)N1c1nccs1,0.4,2.0,0.5,-1.7,-0.3,·,·,
Cc1cc(C)nc(Sc2ccc(C=O)cc2[N+](=O)[O-])n1,-1.9,2.0,1.5,0.9,2.7,·,·,
CCNc1nc(NCC)n2c(SCC(=O)Nc3ccc(NC(C)=O)cc3)nnc2n1,1.0,31.0,0.0,-5.3,-0.9,·,·,GRK2 CP2=-0.2;FAM quench CP2=106.0
CCCc1nnc(NS(=O)(=O)c2ccccc2)s1,0.3,0.0,0.1,4.1,1.2,·,·,
CCCN(CC(=O)Nc1ccccc1C)C(=O)C1CC(=O)N(c2cccc(C)c2C)C1 (stereo unspecified),-1.6,4.0,-0.8,8.0,-0.7,1.5,98.3,
Nc1nc(SCC(=O)NCc2ccco2)[nH]c(=O)c1-c1ccccc1,13.2,24.0,0.2,1.7,-1.2,·,·,GRK2 CP2=-7.6;FAM quench CP2=103.0
COc1ccccc1CCNC(=O)C1CCC(=O)N(C2CCCCCC2)C1 (stereo unspecified),0.7,2.0,-0.3,10.4,0.2,·,·,

# Source: PubChem BioAssay
